# High-throughput results (PubChem BioAssay)
# Chronic BCR inh = qHTS Assay to Find Inhibitors of Chronic Active B-Cell Receptor Signaling | actives 0.05% (n = 340,000) | ABC-DLBCL IkBa-CBG/CBR reporter, luminescence ratio, 4 h | Potency, µM (doses to about 46.1 µM), usual class: inhibitors; active means well fitted inhibition curve with a large enough effect in the signal ratio, with a control signal flat, not every such curve was filed as active; inconclusive means small, poorly fitted or top-dose-only effect, or effect the other way, or a change in a side signal; the % refers to the signal ratio
#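 Concentration-response series (up to 46 uM) were applied to TMD8 dual-reporter cells for 4 h at 37C with doxycycline. Green/red ratio, after filter-overlap correction, defined %Activity; red signal alone was normalised to basal cells and zero luminescence.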
# BRCA1 expr up = qHTS Assay to Identify Small Molecule Activators of BRCA1 Expression; MCF7-BRCA1-FFLuc reporter, luminescence, 48 h; response scale: scaled: vehicle 0%, 10 µM genistein 100%; Potency, µM (series often up to 46.1 µM), usual class: activators; AID 624202, 2012; actives 1.1% (n = 380,000); further: nearly all actives have a fitted effect of over 80% in size
#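 Luminescence from a BRCA1-driven firefly luciferase in MCF7 cells was the read-out, taken 15 min after substrate addition following 48 h compound exposure at 37 °C. Data were normalized to a 10 microM genistein control and DMSO vehicle.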
# TCR act = Activators of T cell receptors: qHTS campaign; 330,000 tested, under 10 active; AID 504894, 2011; primary human leukocytes, anti-CD3, IL-2 HTRF, 48 h; Potency, µM (doses to about 9.22 µM), usual class: activators
#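 Readout: HTRF IL-2, Eu-cryptate/d2 antibody pair, 320nm excitation, 665nm emission. Stimulus: a-CD3 beads, no co-stimulation. Cells: primary human leukocytes. Exposure: 48 hr with compound.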
# IL-2 act = qHTS of IL-2 Activators; IL-2 activation reporter assay, cell-based qHTS; stimulated with anti-CD3/CD4/CD28 beads; in transgenic mouse T cells; activation, % (series mostly up to about 46 µM); actives 0.065% (n = 360,000); in the data active means activation above about 50%; inconclusive means mostly about 30% to 49%
#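 Unstimulated transgenic mouse T cells; 60-min compound exposure; bead-based TCR/CD4/CD28 stimulation; 18 h culture, 37 degrees C; dual fluorescence (EGFP, DsRed) plate cytometry.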
# Mito fusion yeast = qHTS Assay for Small Molecule Inhibitors of Mitochondrial Division or Activators of Mitochondrial Fusion. actives 0.23% (n = 320,000). S. cerevisiae fusion-defective mutant growth rescue, CellTiterGlo 48 h. AID 485298, 2010. Potency, µM (highest dose often 46.1 µM), actives largely listed as activators; further: nearly all actives have a fitted effect of over 45% in size
#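 Compounds are tested for their ability to restore growth of mitochondrial fusion-defective yeast strains at non-permissive 37C in YPEG medium over 48 hours. Viability is quantified by luciferase luminescence.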
# PTHR1 agonist = qHTS for PTHR1 Agonists: Primary Screen; AID 743266, 2014; Potency, µM (highest dose often 115 µM), actives largely listed as activators; actives 0.075% (n = 410,000); Parathyroid hormone/parathyroid hormone-related peptide receptor (Homo sapiens), Q03431; HEK293 GP2 PTHR1 cells, GloSensor cAMP luminescence, 1 h; further: nearly all actives have a fitted effect of over 55% in size
# Target sequence (Q03431 whole entry, looked up): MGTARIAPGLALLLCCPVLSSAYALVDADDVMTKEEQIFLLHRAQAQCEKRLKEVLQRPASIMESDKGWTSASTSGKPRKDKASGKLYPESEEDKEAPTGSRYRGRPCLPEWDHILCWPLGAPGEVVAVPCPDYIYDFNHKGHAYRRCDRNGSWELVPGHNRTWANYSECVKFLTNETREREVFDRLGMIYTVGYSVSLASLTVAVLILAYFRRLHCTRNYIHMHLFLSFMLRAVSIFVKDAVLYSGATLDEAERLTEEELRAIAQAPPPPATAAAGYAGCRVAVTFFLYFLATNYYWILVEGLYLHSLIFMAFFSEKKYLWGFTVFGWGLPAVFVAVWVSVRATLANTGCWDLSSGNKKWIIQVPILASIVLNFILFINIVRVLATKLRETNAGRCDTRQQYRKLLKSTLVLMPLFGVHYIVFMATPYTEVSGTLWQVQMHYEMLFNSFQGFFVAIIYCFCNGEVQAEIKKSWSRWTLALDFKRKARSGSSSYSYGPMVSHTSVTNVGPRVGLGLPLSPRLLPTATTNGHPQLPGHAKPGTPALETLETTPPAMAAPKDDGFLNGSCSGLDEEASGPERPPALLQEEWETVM
#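 HEK-293-derived GP2 cells expressing PTHR1 and a GloSensor cAMP reporter, 3,000/well, plated overnight, given luciferin plus IBMX (each 0.5 mM as added) for 1 h at 37 °C, then compound for 1 h at 37 °C. Luminescence was read after 15 min at room temperature.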
# Hits are given with their value; n = inactive; u = inconclusive; x = not tested or not shown; ! = a repeat was not active. Shown are actives, neighbours in structure and some others; about 1.3% of the full set was active somewhere. Unless noted, the call rests on the fitted dose curve; in most records, active means well fitted curve in the direction sought with a large enough effect; inconclusive means small, poorly fitted or top-dose-only effect, or another doubt; inactive means no such curve, though single readings can be large; an effect the other way counts as inactive or inconclusive.
SMILES,Chronic BCR inh,BRCA1 expr up,TCR act,IL-2 act,Mito fusion yeast,PTHR1 agonist
O=c1oc2cc(Cl)ccc2n1CSc1nc2ccccc2s1,u,7.9µM,n,n,n,n
O=C(CNC(=O)c1ccccc1F)Nc1ccc2c(c1)CCC2,n,3.98µM,n,n,n,n
COc1ccc(Cl)cc1NC(=O)c1cc(-c2ccccc2O)n[nH]1,u,n,n,n,6.31µM,n
Cc1ccccc1C(=O)Nc1nnc(SCC(=O)NCc2ccco2)s1,n,n,n,n,n,n
Cc1cccn2c(=O)c3cc(S(=O)(=O)c4ccc(F)cc4)c(=N)n(Cc4ccco4)c3nc12,n,n,n,56,n,n
Cc1ccc(N/N=C/c2ccc3c(c2)OCCO3)cc1Cl,n,3.16µM,n,n,n,n
O=C(Nc1ccc(Cl)c(Cl)c1)c1ccccc1,n,n,n,n,u,n
COc1ccc(C2CC2C(=O)c2ccccn2)cc1 (stereo not drawn),n,8.91µM,n,n,n,n
CCn1cnc2cc(NCc3ccc(C)cc3)ccc21,u,3.55µM,n,n,n,n
COc1ccccc1CCNC(=O)C(=O)NCC1OCCCN1S(=O)(=O)c1ccc(F)cc1C (stereo not drawn),n,n,x,n,n,n
O=C(Nc1ccc2c(c1)CCC2)c1cccc(OC(F)F)c1,x,2.8µM,n,n,x,n
COc1ccccc1C(=O)Nc1ccc(S(=O)(=O)Nc2nc(C)cc(C)n2)cc1,x,x,x,x,x,n
Cc1c(NC(=O)c2ccc(C(C)(C)C)cc2)cccc1[N+](=O)[O-],u,7.9µM,n,n,n,n
Cc1cc(C)cc(-n2ccnc2SCC(=O)Nc2ccc(C)c(Cl)c2)c1,x,n,x,x,x,n
CCc1cc(C(=O)/C=C/c2cc3c(cc2C)OCCO3)c(O)cc1O,x,n,x,x,x,x
CCN(CC)CCCNC(=O)c1ccc2c(c1)NC(=O)C(CS(=O)(=O)Cc1cccc(Br)c1)N2 (stereo not drawn),n,x,x,x,x,16µM
O=C1c2ccccc2N2C(=O)c3ccccc3C2N1O (stereo not drawn),u,n,n,n,n,n
O=C(/C=C/c1ccccc1)NCCC1=CCCCC1,u,u,n,n,n,n
Cc1ccc(S(=O)(=O)Nc2ccc(-c3ccc4nncn4n3)cc2)cc1,u,n,n,n,n,n
CC(C)(C)n1ncc2c(=O)n(CC(=O)c3ccc(Cl)cc3)cnc21,n,2.24µM,n,n,n,n
CCOc1cc(NC(=O)CCl)c(OCC)cc1NC(=O)CCl,14.1µM,n,n,n,n,n
CC(C)(C)c1ccc(C(=O)N2CCC(NC(=O)c3ccccc3)CC2)cc1,n,n,n,n,35µM,n
Cc1nn(CCC(=O)NNC(=S)NCC(C)C)c(C)c1Br,16.4µM,n,n,n,n,n
O=C(NCc1cccs1)c1cc(-c2cccs2)on1,u,n,x,n,n,n
CCNc1nc(C#N)nc(N2CCOCC2)n1,x,n,x,x,x,x
SMILES,Chronic BCR inh,BRCA1 expr up,TCR act,IL-2 act,Mito fusion yeast,PTHR1 agonist
O=C(Nc1ccc(Cl)c(Cl)c1)Nc1ccc(Br)cc1F,n,n,n,n,n,n
Cc1cc(NC(=O)c2cc(C)on2)no1,n,n,x,n,n,n
O=C(COc1ccc2ccccc2c1)N1CCN(c2ccccc2)CC1,n,n,x,n,n,n
CCCn1cnc2cc(NCc3cccc(OC)c3)ccc21,u,5.01µM,n,n,n,n
CSc1ccccc1-c1nnc(-c2ccc(Cl)c(Cl)c2)o1,u,n,n,n,n,n
O=C(c1cccc([N+](=O)[O-])c1)n1nc(-c2ccccc2)nc1NCc1ccccc1,u,10µM,n,n,n,n
O=C(Nc1cccc(-c2ccc(N3CCOCC3)nn2)c1)c1cccc(Cl)c1,x,7.1µM,x,n,x,n
O=S(=O)(c1ccccc1)N1CCN(c2nc(-c3ccc(F)cc3)nc3cc(Cl)ccc23)CC1,x,n,x,x,x,x
Cc1ccc(NC(=O)c2ccc3c(c2)nnn3C)cc1,n,7.08µM,n,n,n,n
O=C(CC1C(=O)NCCN1CCCc1ccccc1)NCCc1ccccc1Cl (stereo not drawn),n,n,n,n,n,n
O=C(NCc1ccccn1)c1cc(-c2ccccc2)on1,u,u,x,n,n,n
CC1(C)OC(=O)C2(Cc3c(F)cccc3N3CCCC32)C(=O)O1 (stereo not drawn),x,n,x,x,x,x
CN(C)c1ccc(/C=C/c2ccnc3ccc([N+](=O)[O-])cc23)cc1,x,n,x,x,x,x
COc1cccc(-c2nc3ccc(C(=O)N4CCCC(O)C4)cc3o2)c1 (stereo not drawn),n,3.16µM,n,n,n,n
COc1ccc(Cc2nc3ccc(C(=O)N4CCCC4)cc3o2)cc1,n,6.31µM,n,n,n,n
CCCCNC(=O)CCC(=O)Nc1ccc2nc(N3CCCCC3)cc(C)c2c1,n,n,n,n,n,n
O=C(Nc1nccs1)c1ccc(COc2ccccc2)o1,n,5.62µM,n,n,n,n
CCn1cnc2cc(NCc3cccs3)ccc21,u,14.1µM,n,n,n,n
N#C/C(=C/c1ccc(N2CCCCC2)o1)c1cccc(F)c1,u,n,n,n,n,n
CCOC(=O)C1=C(C)NC(C)=C(C(=O)OCC)C1c1c(F)c(F)c(F)c(F)c1F,x,x,x,x,2.31µM,x
COc1ccc(CCNC(=O)c2cnn3c2NC(=C2CC2)C=C3C(F)F)cc1OC,x,n,x,x,x,x
Cc1ccc(-c2cc(C(=O)NCc3ccco3)no2)cc1,u,4µM,n,n,n,n
Cc1c(C(=O)N2CCCC2)oc2ccc(Br)cc12,u,6.31µM,n,n,n,n
Cc1nn(-c2ccccc2)c(Cl)c1/C=N/NC(=O)c1ccn[nH]1,u,u,n,n,n,n
COc1cc2c(cc1OC)C(c1cc3cccc(C)c3[nH]c1=O)N(C(=O)c1ccco1)CC2 (stereo not drawn),n,x,x,x,n,x
Nn1c(SCc2ccccc2)nc2c(cnn2-c2ccccc2)c1=O,u,3.16µM,n,n,n,n
O=[N+]([O-])c1ccc(Nc2nc(NCCN3CCOCC3)nc(Nc3ccc(Cl)cc3)n2)cc1,x,n,x,x,x,x
Cc1ccc(-c2cc(C(=O)NCc3ccccn3)no2)cc1,n,11µM,n,n,n,n
